Where “and” joins values, the source holds several entries; their conditions need not be identical. Equal values may be shown once. The whole screen tested about 5,500 compounds, of which about 2,000 (36%) were called active. About 18% were inconclusive and are not listed. Cut-off read from the data, not from the text of the source: active = normalized growth mostly below about 0.91 (no sharp cut-off); inconclusive = no clear call, values can overlap the other calls; inactive = mostly above about 0.92. Some of the results follow.
Assay: chemical genetic growth profiling, strain panel (AID 1159580);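 note: tested at 20 µM; growth read once vehicle control cultures reached saturation at 30 °C; 1 = growth at the plate median or of vehicle wells; lower values mean less growth of the strain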
Conditions: S. cerevisiae deletion strains, growth OD
[1] = locus YAL013W, strain DEP1, hits give low values
[2] = locus YMR307W, strain GAS1, hits give low values

Measured: normalized growth

N[C@@H](Cn1oc(=O)[nH]c1=O)C(=O)O
inactive: [1] 1.01 | locus YAL040C, strain CLN3, hits give low values 0.975 | locus YCL061C, strain MRC1 (second series), hits give low values 0.991 | locus YDR150W, strain NUM1, hits give low values 0.996 | locus YDR363W, strain ESC2, hits give low values 0.968 | locus YER002W, strain NOP16, hits give low values 0.979 | locus YGR078C, strain PAC10, hits give low values 0.979 | locus YMR263W, strain SAP30, hits give low values 1.01 | [2] 1.02 | locus YNL153C, strain GIM3, hits give low values 0.996 | locus YNL175C, strain NOP13, hits give low values 0.99 | locus YNL197C, strain WHI3, hits give low values 0.972 | locus YNL224C, strain SQS1, hits give low values 0.989 | locus YOR083W, strain WHI5 (second series), hits give low values 0.961

CC(CCC(=O)O)[C@H]1CCC2C3C(C[C@H](O)[C@@]21C)[C@@]1(C)CC[C@@H](O)C[C@H]1C[C@H]3O (stereo partly specified)
inactive: [1] 1.01 | locus YAL021C, strain ccr4, hits give low values 1.08 | locus YAL026C, strain drs2, hits give low values 1.03 | locus YAL030W, strain snc1, hits give low values 1.01 | locus YBL061C, strain skt5, hits give low values 1 | locus YBR009C, strain hhf1, hits give low values 1.05 | locus YBR021W, strain FUR4, hits give low values 0.995 | locus YBR023C, strain chs3, hits give low values 1.01 | locus YBR171W, strain sec66, hits give low values 1.02 | locus YBR229C, strain ROT2, hits give low values 1.01 | locus YBR231C, strain swc5, hits give low values 1 | locus YBR279W, strain paf1, hits give low values 1.02 | locus YCL011C, strain gbp2, hits give low values 1.02 | locus YCL016C, strain dcc1, hits give low values 1 | locus YCL029C, strain bik1, hits give low values 1.02 | locus YCL061C, strain MRC1, hits give low values 1.01 | locus YCL069W, strain vba3, hits give low values 1.02 | locus YCR088W, strain abp1, hits give low values 1.01 | locus YDL005C, strain med2, hits give low values 1.01 | locus YDL035C, strain GPR1, hits give low values 1.03 | locus YDL040C, strain nat1, hits give low values 1.02 | locus YDL074C, strain BRE1, hits give low values 1.02 | locus YDL101C, strain DUN1, hits give low values 1.02 | locus YDL185W, strain tfp1, hits give low values 1 | locus YDL192W, strain arf1, hits give low values 1.01 | locus YDR001C, strain nth1, hits give low values 1.02 | locus YDR069C, strain doa4, hits give low values 1.02 | locus YDR101C, strain arx1, hits give low values 0.985 | locus YDR137W, strain rgp1, hits give low values 0.991 | locus YDR159W, strain sac3, hits give low values 1.03 | locus YDR162C, strain NBP2, hits give low values 1.02 | locus YDR195W, strain ref2 1.03 | locus YDR297W, strain sur2, hits give low values 0.998 | locus YDR318W, strain mcm21, hits give low values 1.01 | locus YDR334W, strain swr1, hits give low values 1.03 | locus YDR335W, strain msn5, hits give low values 0.986 | locus YDR388W, hits give low values 1 | locus YDR392W, strain spt3, hits give low values 0.958 | locus YDR502C, strain sam2, hits give low values 1.01 | locus YEL003W, strain gim4, hits give low values 1.02 | locus YEL037C, strain rad23, hits give low values 1.03 | locus YEL061C, strain CIN8 (second series), hits give low values 1.02 | locus YEL061C, strain CIN8, hits give low values 1.03 | locus YER015W, strain faa2, hits give low values 0.982 | locus YER016W, strain bim1, hits give low values 0.99 | locus YER110C, hits give low values 1 | locus YER111C, strain swi4, hits give low values 1.03 | locus YER155C, strain BEM2 (second series), hits give low values 1.02 | locus YER155C, strain BEM2, hits give low values 1.01 | locus YER167W, strain BCK2, hits give low values 1.02 | locus YFR010W, strain ubp6, hits give low values 1.03 | locus YGL078C, strain dbp3, hits give low values 1.01 | locus YGL086W, strain mad1, hits give low values 1 | locus YGL167C, strain pmr1, hits give low values 0.995 | locus YGL173C, strain kem1, hits give low values 1.04 | locus YGL227W, strain vid30, hits give low values 1.01 | locus YGL240W, strain doc1, hits give low values 1.01 | locus YGL248W, strain PDE1, hits give low values 1.02 | locus YGL253W, strain hxk2, hits give low values 1.02 | locus YGR135W, strain pre9, hits give low values 0.993 | locus YGR252W, strain gcn5, hits give low values 0.965 | locus YHR013C, strain ard1, hits give low values 1.03 | locus YHR027C, strain rpn1, hits give low values 0.994 | locus YHR030C, strain SLT2, hits give low values 1.01 and 0.992 | locus YHR079C, strain IRE1 (second series), hits give low values 1 | locus YHR079C, strain IRE1, hits give low values 0.975 | locus YHR094C, strain hxt1, hits give low values 1 | locus YHR129C, strain ARP1, hits give low values 1.02 | locus YHR142W, strain chs7, hits give low values 1.05 | locus YHR200W, strain rpn10, hits give low values 0.994 | locus YIL066C, strain RNR3, hits give low values 1 | locus YIL073C, strain SPO22, hits give low values 1 | locus YIL125W, strain kgd1, hits give low values 1.01 | locus YIR030C, strain dcg1, hits give low values 1 | locus YJL092W, strain hpr5, hits give low values 1.01 | locus YJL095W, strain BCK1 (second series), hits give low values 1.01 | locus YJL095W, strain BCK1, hits give low values 1.02 and 0.977 | locus YJL115W, strain asf1, hits give low values 1.03 | locus YJL129C, strain trk1, hits give low values 1.05 | locus YJL134W, strain LCB3, hits give low values 1.01 | locus YJL154C, strain vps35, hits give low values 1.02 | locus YJL164C, strain tpk1, hits give low values 1.06 | locus YJL166W, strain qcr8, hits give low values 1.03 | locus YJL168C, strain set2, hits give low values 1.01 | locus YJL187C, strain SWE1 (second series), hits give low values 1.01 | locus YJL187C, strain SWE1, hits give low values 1.01 | locus YJR043C, strain POL32, hits give low values 0.994 | locus YJR066W, strain TOR1, hits give low values 0.93 | locus YKL009W, strain mrt4, hits give low values 0.959 | locus YKL068W, hits give low values 1.02 | locus YKL085W, strain MDH1 (second series), hits give low values 1 | locus YKL085W, strain MDH1, hits give low values 1 | locus YKL160W, strain elf1, hits give low values 0.995 | locus YKR001C, strain vps1, hits give low values 1.01 | locus YKR026C, strain gcn3, hits give low values 1.02 | locus YKR091W, strain srl3, hits give low values 1.02 | locus YLL001W, strain dnm1, hits give low values 0.989 | locus YLL026W, hits give low values 1.01 | locus YLL041C, strain sdh2, hits give low values 1.02 | locus YLR027C, strain aat2, hits give low values 1.02 | locus YLR039C, strain RIC1, hits give low values 1.09 | locus YLR058C, strain SHM2, hits give low values 1.02 | locus YLR102C, strain apc9, hits give low values 0.998 | locus YLR113W, strain HOG1, hits give low values 0.983 | locus YLR221C, strain rsa3, hits give low values 1.01 | locus YLR258W, strain gsy2, hits give low values 1.04 | locus YLR262C, strain YPT6 (second series), hits give low values 1.05 | locus YLR262C, strain YPT6, hits give low values 1.11 | locus YLR268W, strain sec22, hits give low values 0.986 | locus YLR320W, strain mms22, hits give low values 1.03 | locus YLR330W, strain CHS5, hits give low values 1.01 | locus YLR342W, strain FKS1 (second series), hits give low values 1.01 | locus YLR342W, strain FKS1, hits give low values 1 | locus YLR357W, strain rsc2, hits give low values 1.01 | locus YLR370C, strain arc18, hits give low values 0.999 | locus YLR371W, strain rom2, hits give low values 1 | locus YLR384C, strain iki3, hits give low values 0.991 | locus YLR418C, strain cdc73, hits give low values 0.994 | locus YML016C, strain PPZ1, hits give low values 1.03 | locus YML032C, strain rad52, hits give low values 0.995 | locus YML120C, strain ndi1, hits give low values 0.998 | locus YML124C, strain tub3, hits give low values 1.01 | locus YMR058W, strain fet3, hits give low values 1.03 | locus YMR078C, strain ctf18, hits give low values 1 | locus YMR125W, strain sto1, hits give low values 1.02 | locus YMR129W, hits give low values 0.991 | locus YMR205C, strain PFK2, hits give low values 1.02 | locus YMR223W, strain ubp8, hits give low values 1.02 | locus YMR231W, strain pep5, hits give low values 1.02 | [2] 0.983 | locus YNL067W, strain RPL9B, hits give low values 1.02 | locus YNL071W, strain lat1, hits give low values 1.03 | locus YNL128W, strain TEP1, hits give low values 1.02 | locus YNL183C, strain NPR1, hits give low values 0.925 | locus YNL209W, strain ssb2, hits give low values 0.993 | locus YNL233W, strain BNI4, hits give low values 1.01 | locus YNL248C, strain rpa49, hits give low values 1.02 | locus YNL250W, strain rad50, hits give low values 1.01 | locus YNL271C, strain bni1, hits give low values 1 | locus YNL298W, strain CLA4, hits give low values 0.999 | locus YNL307C, strain MCK1, hits give low values 1 | locus YNL322C, strain KRE1 (second series), hits give low values 1.01 | locus YNR049C, strain mso1, hits give low values 0.986 | locus YNR052C, strain pop2, hits give low values 1.03 | locus YOL006C, strain TOP1, hits give low values 1.07 | locus YOL012C, strain htz1 1.17 | locus YOL147C, strain pex11, hits give low values 1.01 | locus YOR001W, strain rrp6, hits give low values 1.02 | locus YOR061W, strain CKA2, hits give low values 1.02 | locus YOR069W, strain VPS5, hits give low values 1.02 | locus YOR070C, strain gyp1, hits give low values 1 | locus YOR080W, strain dia2, hits give low values 1.01 | locus YOR083W, strain WHI5, hits give low values 1.01 | locus YOR106W, strain vam3, hits give low values 1.07 | locus YOR136W, strain idh2, hits give low values 1.01 | locus YOR144C, strain elg1, hits give low values 1 | locus YOR184W, strain ser1, hits give low values 1 | locus YOR231W, strain MKK1, hits give low values 0.981 | locus YOR265W, strain rbl2, hits give low values 1 | locus YOR270C, strain vph1, hits give low values 1.11 | locus YOR290C, strain snf2, hits give low values 0.982 | locus YOR316C, strain cot1, hits give low values 1 | locus YPL051W, strain arl3, hits give low values 1.01 | locus YPL078C, strain atp4, hits give low values 1.03 | locus YPL106C, strain sse1, hits give low values 1.01 | locus YPL240C, strain hsp82, hits give low values 0.996 | locus YPL256C, strain CLN2, hits give low values 0.957 | locus YPR119W, strain clb2, hits give low values 1 | locus YPR141C, strain kar3, hits give low values 1.01 | locus YPR163C, strain tif3, hits give low values 0.992 | locus YPR167C, strain met16, hits give low values 1.03 | strain wtn01, hits give low values 0.993

Source: PubChem BioAssay AID1159580 (chemical genetic matrix, 2015)
